# From PubChem BioAssay (NCATS)
# Where “and” joins values, the source holds several entries; their conditions need not be identical. Equal values may be shown once. Records with an inconclusive call do not appear. A call without a number means that no potency is given here. Calls of active or inactive are those of the source. Unless noted, the call rests on the fitted dose curve; in most records, active means well fitted curve in the direction sought with a large enough effect; inconclusive means small, poorly fitted or top-dose-only effect, or another doubt; inactive means no such curve, though single readings can be large; an effect the other way counts as inactive or inconclusive.
# Legend:
# [1] = biological target: Calcium and integrin-binding protein 1 (Homo sapiens) (UniProt Q99828); assay: Primary qHTS for Identification of Calcium Integrin Binding Protein 1 (CIB1) Competitor (AID 1508620);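 further: GST tagged CIB1 binding a fluorescein labelled alphaIIb integrin peptide tracer; top concentration of the series differs between compounds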
# Sequence of Calcium and integrin-binding protein 1 (Homo sapiens) (Q99828 whole entry, looked up): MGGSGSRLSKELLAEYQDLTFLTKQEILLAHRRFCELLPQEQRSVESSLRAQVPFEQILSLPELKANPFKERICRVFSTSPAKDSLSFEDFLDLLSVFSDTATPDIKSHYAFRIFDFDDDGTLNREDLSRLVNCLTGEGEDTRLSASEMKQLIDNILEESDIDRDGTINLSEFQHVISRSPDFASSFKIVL
# Summary of the method: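 CIB1-GST (1 uM final) and compound incubated 15 min at room temperature before adding FITC-alphaIIb peptide tracer (100 nM final). Competition for binding read by fluorescence polarization (ex 480, em 540) after another 15 min at room temperature.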
# [2] = biological target: Cytochrome P450 3A4 (Homo sapiens) (UniProt P08684); assay: qHTS Assay for Activators of Cytochrome P450 3A4 (AID 885); further: nearly all actives have a fitted effect of over 65% in size
# Sequence of Cytochrome P450 3A4 (Homo sapiens) (P08684 whole entry, looked up): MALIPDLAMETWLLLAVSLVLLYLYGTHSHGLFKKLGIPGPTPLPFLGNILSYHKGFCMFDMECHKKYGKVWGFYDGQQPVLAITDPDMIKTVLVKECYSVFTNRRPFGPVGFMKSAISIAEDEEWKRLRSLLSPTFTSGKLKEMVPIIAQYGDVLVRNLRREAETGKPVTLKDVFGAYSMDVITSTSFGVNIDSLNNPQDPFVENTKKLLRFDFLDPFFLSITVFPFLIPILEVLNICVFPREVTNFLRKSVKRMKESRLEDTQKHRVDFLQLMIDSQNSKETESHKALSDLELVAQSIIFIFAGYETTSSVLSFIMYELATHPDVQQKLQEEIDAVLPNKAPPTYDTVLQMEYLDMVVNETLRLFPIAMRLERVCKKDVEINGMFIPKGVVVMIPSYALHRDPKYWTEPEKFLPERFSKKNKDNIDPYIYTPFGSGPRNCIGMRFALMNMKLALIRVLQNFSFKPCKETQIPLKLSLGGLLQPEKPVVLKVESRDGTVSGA
# Summary of the method: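 Using 20nM recombinant human CYP3A4 in potassium phosphate (200mM), substrate Luciferin-PPXE at 25uM, luminescent luciferin detection followed a 60-min RT NADPH reaction; data scaled to 57 uM ketoconazole.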
# [3] = Validation of Assay for Modulators of Lamin A Splicing (AID 1459; active means well fitted curve in the direction sought with a large enough effect in the signal ratio; the % refers to the signal ratio;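 further: cells exposed to compound for two days before reading; ratio rise marks activators and ratio drop marks inhibitors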)
# Summary of the method: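 S3 HeLa cells stably expressing a lamin A-EGFP splicing minigene and DsRed2 were seeded at 600 cells/well in Opti-MEM with 2% FBS, pin-dosed, and incubated 48 hrs at 37 °C, 5% CO2. Laser-scanning cytometry (488 nm) gave GFP/RFP total intensity ratio.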
# [4] = biological target: DNA repair nuclease/redox regulator APEX1 (Homo sapiens) (UniProt P27695); assay: qHTS Validation Assay for Inhibitors of the Human Apurinic/apyrimidinic Endonuclease 1 (APE1) (AID 1705; further: potency means the concentration at half of the fitted maximal effect)
# Sequence of DNA repair nuclease/redox regulator APEX1 (Homo sapiens) (P27695 whole entry, looked up): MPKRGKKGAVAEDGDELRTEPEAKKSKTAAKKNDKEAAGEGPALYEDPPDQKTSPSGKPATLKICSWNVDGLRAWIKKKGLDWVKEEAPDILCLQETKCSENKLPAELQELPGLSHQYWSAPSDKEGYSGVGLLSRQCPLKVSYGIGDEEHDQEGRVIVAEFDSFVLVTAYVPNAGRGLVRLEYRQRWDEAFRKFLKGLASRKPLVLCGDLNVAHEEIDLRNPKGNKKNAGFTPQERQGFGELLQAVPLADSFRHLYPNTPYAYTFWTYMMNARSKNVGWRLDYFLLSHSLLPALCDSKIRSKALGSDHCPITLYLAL
# Summary of the method: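 Human APE1 was preincubated with compound for 15 min at room temperature, then 50 nM (final) THF-abasic double-stranded DNA substrate bearing 5'-TAMRA and 3'-BHQ-2 was added. Incision-driven fluorescence rise (ex 525/em 598 nm) was read kinetically.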
# [5] = Counterscreen for APE1 Inhibitors: Fluorescent Dye Displacement Validation Assay (AID 1707); further: potency means the concentration at half of the fitted maximal effect
# Summary of the method: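 Loss of Thiazole Orange fluorescence marks promiscuous DNA binders. The dye (250 nM) is mixed with 50 nM abasic-site dsDNA in pH7.5 Tris buffer containing MgCl2, then compounds are added and emission is read once.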
# [6] = biological target: Endonuclease 4 (Escherichia coli (strain K12)) (UniProt P0A6C1); assay: Counterscreen for APE1 Inhibitors: qHTS Validation Assay for Inhibitors of Endonuclease IV (AID 1708); further: potency means the concentration at half of the fitted maximal effect
# Summary of the method: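 The reaction buffer contained 50 mM Tris-HCl pH 7.5, 50 mM NaCl, 2 mM MgCl2, 1 mM DTT and 0.01% Tween-20. Incision of a 50 nM fluorophore/quencher THF substrate by 2 nM enzyme was measured kinetically.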
# [7] = qHTS for differential inhibitors of proliferation of Plasmodium falciparum line 7G8 (AID 1815);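 further: parasite growth measured after three days of incubation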
# [8] = qHTS for differential inhibitors of proliferation of Plasmodium falciparum line D10 (AID 1877);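 further: parasites grown with compound for 72 h before DNA staining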
# [9] = qHTS for differential inhibitors of proliferation of Plasmodium falciparum line HB3 (AID 1886); settings: Potency: Plasmodium falciparum HB3 proliferation inhibition;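 further: parasites grown with compound for 72 h before SYBR Green readout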
# [10] = biological target: Ferritin light chain (Equus caballus) (UniProt P02791); assay: qHTS Validation Assay for Identification of Novel General Anesthetics (AID 2323); further: series mostly up to about 77 µM
# Sequence of Ferritin light chain (Equus caballus) (P02791 2-175 limits assumed): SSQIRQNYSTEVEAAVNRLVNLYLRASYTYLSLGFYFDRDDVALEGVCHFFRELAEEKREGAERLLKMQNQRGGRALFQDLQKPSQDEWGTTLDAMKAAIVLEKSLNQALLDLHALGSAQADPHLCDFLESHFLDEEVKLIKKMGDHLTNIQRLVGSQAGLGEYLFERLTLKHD
# Summary of the method: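 Competitive displacement of profluorescent 1-aminoanthracene (1-AMA, 50% saturated solution in PBS) from 10 uM horse-spleen apoferritin. Compounds incubated 10 min at room temperature; fluorescence read at 380 nm excitation/535 nm emission, normalized to free 1-AMA and complex, fitted with four-parameter Hill equation.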
# [11] = biological target: ATP-dependent DNA helicase Q1 (Homo sapiens) (UniProt P46063); assay: qHTS Validation Assay for Inhibitors of RecQ-Like Dna Helicase 1 (RECQ1) (AID 2353)
# Sequence of ATP-dependent DNA helicase Q1 (Homo sapiens) (P46063 whole entry, looked up): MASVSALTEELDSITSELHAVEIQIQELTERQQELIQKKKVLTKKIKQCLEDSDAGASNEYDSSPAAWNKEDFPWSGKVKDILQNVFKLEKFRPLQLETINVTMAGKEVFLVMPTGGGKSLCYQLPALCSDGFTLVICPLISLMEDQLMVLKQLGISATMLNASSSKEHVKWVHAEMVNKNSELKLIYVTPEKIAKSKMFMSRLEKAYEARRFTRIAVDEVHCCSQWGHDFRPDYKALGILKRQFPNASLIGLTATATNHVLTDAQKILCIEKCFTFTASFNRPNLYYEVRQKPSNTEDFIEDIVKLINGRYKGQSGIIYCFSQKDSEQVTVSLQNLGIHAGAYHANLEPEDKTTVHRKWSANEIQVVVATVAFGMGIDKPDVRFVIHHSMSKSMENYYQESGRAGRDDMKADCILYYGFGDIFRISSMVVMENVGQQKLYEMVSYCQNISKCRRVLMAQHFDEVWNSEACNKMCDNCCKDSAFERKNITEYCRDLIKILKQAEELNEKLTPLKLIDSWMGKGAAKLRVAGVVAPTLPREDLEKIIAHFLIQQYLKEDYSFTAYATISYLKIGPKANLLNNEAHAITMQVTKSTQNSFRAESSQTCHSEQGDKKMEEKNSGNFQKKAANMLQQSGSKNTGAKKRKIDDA
# Summary of the method: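 RECQ1T1 50 nM; forked duplex (20 bp + 30-nt ss tails) 200 nM, ATP 2 mM final; pH 8.0, 2 mM MgCl2, 2.5 ug/ml poly(dI-dC); 15 min compound preincubation; discontinuous kinetic read over 2 h at RT.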
# [12] = biological target: Tyrosyl-DNA phosphodiesterase 1 (Homo sapiens) (UniProt Q9NUW8); assay: Confirmation Assay for Inhibitors of Tyrosyl-DNA Phosphodiesterase (TDP1) (AID 489007); settings: recombinant human TDP1 enzymatic activity, dose-response; further: potency means the concentration at half of the fitted maximal effect; nearly all actives have a fitted effect of over 40% in size
# Sequence of Tyrosyl-DNA phosphodiesterase 1 (Homo sapiens) (Q9NUW8 whole entry, looked up): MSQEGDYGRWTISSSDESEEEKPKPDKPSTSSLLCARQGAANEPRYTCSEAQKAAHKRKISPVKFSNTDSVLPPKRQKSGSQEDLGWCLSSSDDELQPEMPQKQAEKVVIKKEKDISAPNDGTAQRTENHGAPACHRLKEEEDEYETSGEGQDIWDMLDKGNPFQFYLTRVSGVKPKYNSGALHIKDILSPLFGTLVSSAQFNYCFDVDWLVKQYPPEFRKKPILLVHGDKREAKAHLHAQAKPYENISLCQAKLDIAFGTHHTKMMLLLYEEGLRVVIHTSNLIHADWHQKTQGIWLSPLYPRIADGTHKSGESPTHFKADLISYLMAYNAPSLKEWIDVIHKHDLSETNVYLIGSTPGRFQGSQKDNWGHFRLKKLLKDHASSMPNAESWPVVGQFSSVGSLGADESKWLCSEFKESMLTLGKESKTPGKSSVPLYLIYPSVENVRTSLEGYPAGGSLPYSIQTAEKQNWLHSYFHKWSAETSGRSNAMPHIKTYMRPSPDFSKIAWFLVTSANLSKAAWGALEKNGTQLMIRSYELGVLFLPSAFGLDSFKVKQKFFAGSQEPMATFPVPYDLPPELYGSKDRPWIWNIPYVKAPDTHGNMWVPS
# Summary of the method: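 AlphaScreen read-out: streptavidin donor and anti-FITC acceptor beads (10 ug/ml) bind intact substrate, so Tdp1 removal of tyrosine-FITC lowers signal. Enzyme 1 nM, substrate 15 nM, 5 min reaction at room temperature after 15 min compound preincubation.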
# [13] = biological target: Rap guanine nucleotide exchange factor 3 (Homo sapiens) (UniProt O95398); assay: Confirmatory qHTS for antagonist of cAMP-regulated guanine nucleotide exchange factor 3 (EPAC1) (AID 1645880); further: nearly all actives have a fitted effect of over 55% in size; further: potency means the concentration at half of the fitted maximal effect
# Sequence of Rap guanine nucleotide exchange factor 3 (Homo sapiens) (O95398 whole entry, looked up): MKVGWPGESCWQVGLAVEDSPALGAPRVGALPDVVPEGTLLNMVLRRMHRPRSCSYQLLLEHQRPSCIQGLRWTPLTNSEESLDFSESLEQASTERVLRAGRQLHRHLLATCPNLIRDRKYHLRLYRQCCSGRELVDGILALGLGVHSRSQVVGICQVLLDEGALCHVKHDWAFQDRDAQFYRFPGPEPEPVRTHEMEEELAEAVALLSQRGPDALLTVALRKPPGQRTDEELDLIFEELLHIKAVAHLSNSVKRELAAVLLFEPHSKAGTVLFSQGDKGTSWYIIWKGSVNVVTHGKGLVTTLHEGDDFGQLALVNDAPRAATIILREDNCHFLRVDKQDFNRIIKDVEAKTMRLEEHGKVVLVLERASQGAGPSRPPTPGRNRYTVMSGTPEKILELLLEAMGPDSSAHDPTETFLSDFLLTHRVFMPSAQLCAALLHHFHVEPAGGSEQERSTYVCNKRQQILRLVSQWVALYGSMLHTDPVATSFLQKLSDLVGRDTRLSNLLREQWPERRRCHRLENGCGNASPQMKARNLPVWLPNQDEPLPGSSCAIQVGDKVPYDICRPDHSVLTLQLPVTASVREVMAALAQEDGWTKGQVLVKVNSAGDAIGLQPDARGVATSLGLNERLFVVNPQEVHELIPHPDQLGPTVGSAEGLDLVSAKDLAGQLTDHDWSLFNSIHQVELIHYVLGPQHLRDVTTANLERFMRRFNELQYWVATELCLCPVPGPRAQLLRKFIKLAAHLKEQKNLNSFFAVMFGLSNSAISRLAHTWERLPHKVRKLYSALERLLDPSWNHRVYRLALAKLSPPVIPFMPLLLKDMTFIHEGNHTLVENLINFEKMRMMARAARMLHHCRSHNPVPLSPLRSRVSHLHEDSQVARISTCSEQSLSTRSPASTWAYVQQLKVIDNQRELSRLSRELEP
# Summary of the method: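 Released BODIPY-GDP fluoresces less than Rap1-bound BODIPY-GDP; the signal is followed at 480/540 nm at 5-min intervals over 30 min, after 5 min at room temperature. Reactions contain 100 nM EPAC1, 250 nM RAP1B-BODIPY-GDP and 50 uM GDP; results are normalized to ATA and DMSO.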
# [14] = biological target: Rap guanine nucleotide exchange factor 3 (Homo sapiens) (UniProt O95398); assay: Confirmatory qHTS for agonist of cAMP-regulated guanine nucleotide exchange factor 3 (EPAC1) (AID 1645881);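 further: EPAC1 catalysed release of BODIPY-GDP from Rap1B seen as fluorescence loss; nearly all actives have a fitted effect of over 75% in size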
# [15] = biological target: Rap guanine nucleotide exchange factor 4 (Homo sapiens) (UniProt Q8WZA2); assay: Confirmatory qHTS for agonist of cAMP-regulated guanine nucleotide exchange factor 4 (EPAC2) (AID 1645884);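 further: nucleotide exchange releases bodipy-GDP from Rap1 and this lowers its fluorescence; nearly all actives have a fitted effect of over 65% in size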
# Sequence of Rap guanine nucleotide exchange factor 4 (Homo sapiens) (Q8WZA2 whole entry, looked up): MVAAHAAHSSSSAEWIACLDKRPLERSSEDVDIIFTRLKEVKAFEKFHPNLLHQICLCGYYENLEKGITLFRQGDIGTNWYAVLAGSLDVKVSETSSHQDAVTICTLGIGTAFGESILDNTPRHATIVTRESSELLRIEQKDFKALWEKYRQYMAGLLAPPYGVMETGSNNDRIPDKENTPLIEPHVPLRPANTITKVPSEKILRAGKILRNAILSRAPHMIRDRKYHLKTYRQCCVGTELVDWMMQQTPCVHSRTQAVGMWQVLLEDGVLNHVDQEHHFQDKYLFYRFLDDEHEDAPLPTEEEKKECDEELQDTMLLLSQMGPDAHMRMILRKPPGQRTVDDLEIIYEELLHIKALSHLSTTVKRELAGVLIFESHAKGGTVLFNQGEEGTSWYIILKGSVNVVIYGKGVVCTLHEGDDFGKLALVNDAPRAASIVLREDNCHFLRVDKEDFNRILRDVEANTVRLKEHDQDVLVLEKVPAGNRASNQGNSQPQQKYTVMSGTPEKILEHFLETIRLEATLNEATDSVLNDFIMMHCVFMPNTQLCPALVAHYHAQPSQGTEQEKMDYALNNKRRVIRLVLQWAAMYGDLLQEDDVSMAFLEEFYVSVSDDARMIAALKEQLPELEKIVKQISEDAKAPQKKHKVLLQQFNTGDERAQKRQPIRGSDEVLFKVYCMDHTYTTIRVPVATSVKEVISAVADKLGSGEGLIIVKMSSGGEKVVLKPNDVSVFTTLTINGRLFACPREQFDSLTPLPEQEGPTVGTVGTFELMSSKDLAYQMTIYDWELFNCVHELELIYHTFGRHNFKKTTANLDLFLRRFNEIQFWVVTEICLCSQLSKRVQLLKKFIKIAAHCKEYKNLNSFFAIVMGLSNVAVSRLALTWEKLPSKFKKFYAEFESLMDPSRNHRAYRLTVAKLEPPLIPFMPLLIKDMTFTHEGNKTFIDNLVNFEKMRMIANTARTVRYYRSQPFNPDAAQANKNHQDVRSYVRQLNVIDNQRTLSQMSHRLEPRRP
# [16] = biological target: Rap guanine nucleotide exchange factor 4 (Homo sapiens) (UniProt Q8WZA2); assay: Confirmatory qHTS for antagonist of cAMP-regulated guanine nucleotide exchange factor 4 (EPAC2) (AID 1645885); further: nearly all actives have a fitted effect of over 25% in size
# [17] = biological target: Rap guanine nucleotide exchange factor 3 (Homo sapiens) (UniProt O95398); assay: Counterscreen qHTS for antagonist of cAMP-regulated guanine nucleotide exchange factor 3 (EPAC1) (AID 1645888)
# Summary of the method: (§1)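 Rap1B-BODIPY-GDP 250 nM + GDP 50 uM; cpds 7-pt, final 9.74 nM–152 uM (activator mode) or from 7.32 nM upwards (inhibitor mode); RT; FI 480/540 nm at 5 and 30 min, then ± cAMP, reread.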
# [18] = biological target: Rap guanine nucleotide exchange factor 3 (Homo sapiens) (UniProt O95398); assay: Counterscreen qHTS for agonist of cAMP-regulated guanine nucleotide exchange factor 3 (EPAC1) (AID 1645889); further: nearly all actives have a fitted effect of over 40% in size; further: potency means the concentration at half of the fitted maximal effect
# Summary of the method: as §1
# [19] = biological target: Phospholipid hydroperoxide glutathione peroxidase GPX4 (Homo sapiens) (UniProt P36969); assay: Primary qHTS Assay for Inhibitors of Recombinant Selenoprotein Glutathione Peroxidase 4 (GPX4) (AID 1845192); settings: outcome: dose series up to 50 µM unless noted; further: series mostly up to about 50 µM; nearly all actives have a fitted effect of over 65% in size
# Sequence of Phospholipid hydroperoxide glutathione peroxidase GPX4 (Homo sapiens) (P36969 whole entry, looked up): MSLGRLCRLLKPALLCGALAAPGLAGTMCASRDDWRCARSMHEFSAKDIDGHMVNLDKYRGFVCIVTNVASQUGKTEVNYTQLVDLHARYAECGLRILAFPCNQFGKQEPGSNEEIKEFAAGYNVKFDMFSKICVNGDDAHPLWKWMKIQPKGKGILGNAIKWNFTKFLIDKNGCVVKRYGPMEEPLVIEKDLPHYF
# Summary of the method: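 NADPH consumption followed by fluorescence at 340/450 nm, t=0 and after 15 min at room temperature. Reaction started with cumene hydroperoxide (0.5 mM final) after 30 min compound–GPX4 preincubation; final 200 nM GPX4, 100 nM GR, 1 mM GSH, 0.5 mM NADPH.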
# [20] = qHTS drug screen for cell cycle checkpoint inhibitors in PARPi-resistant BRCA-mutant ovarian cancer cell lines. (AID 1963452; calls by dose curve); settings: PEO1/OlaR viability, CellTiter-Glo luminescence, 96 h, stronger effect = lower value
# Summary of the method: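 PEO1, PEO4 and PEO1/OlaR ovarian cancer cells, 600 per well, exposed 96 h at 37C to a dilution series. Viability read by CellTiter-Glo luminescence, normalized to DMSO and empty wells; activity summarized as Z-AUC.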
smiles,measurement,setting,value
COc1ccc2c(c1)Oc1nc(-c3ccc(C)s3)nc(SCC(=O)Nc3cccc(C(=O)O)c3)c1C2,outcome,[1],inactive
O=C(Nc1cc(C(=O)Nc2ccc(S(=O)(=O)O)cc2S(=O)(=O)O)cc(C(=O)Nc2ccc(S(=O)(=O)O)cc2S(=O)(=O)O)c1)Nc1cc(C(=O)Nc2ccc(S(=O)(=O)O)cc2S(=O)(=O)O)cc(C(=O)Nc2ccc(S(=O)(=O)O)cc2S(=O)(=O)O)c1,Potency,[2],inactive
same,outcome,[3],inactive
same,Potency,[4],2.51 µM (active)
same,Potency,[5],4.47 µM (active)
same,Potency,[6],6.31 µM (active)
same,Potency,[7],inactive
same,Potency,[8],inactive
same,Potency,[9],inactive
same,outcome,[10],inactive
same,Potency,[11],inactive
same,Potency,[12],316 nM (active) and 1.26 µM (active)
O=c1c(O)cc(C2Oc3cc(O)cc(O)c3CC2O)cc2c(C3Oc4cc(O)cc(O)c4CC3O)cc(O)c(O)c12 (configuration not stated),Potency,[2],inactive
COc1ccc(NS(=O)(=O)c2ccc3c(c2)[C@H]2C=CC[C@H]2[C@@H](c2ccc(C(=O)O)cc2)N3)cc1,Potency,[13],19 µM (active)
same,outcome,[14],inactive
same,outcome,[15],inactive
same,Potency,[16],inactive
same,outcome,[17],inactive
same,Potency,[18],inactive
N#C/C(=C\c1ccc(-c2ccc(Cl)c(C(=O)O)c2)o1)c1nc2ccccc2[nH]1,Potency,[12],112 µM (active)
same,outcome,[15],inactive
same,"activity change, negative = inhibition",[16],-25.6% [at 12.7 µM] (inactive)
same,outcome,[17],inactive
same,Potency,[18],79.4 µM (active)
O=c1c(-c2cc(O)c(O)c(O)c2)coc2cc(O)c(O)c(O)c12,Potency,[2],inactive
same,Potency,[12],0.282 µM (active)
O=C(OCC#CCSc1nnc(-c2ccc(F)cc2)o1)c1ccc(F)cc1,outcome,[1],inactive
O=C(OCC#CCSc1nnc(-c2cccc3ccccc23)o1)c1cccc(C(F)(F)F)c1,outcome,[1],inactive
O=C(Nc1ccccc1C(=O)OCc1cc(=O)n2c3c(sc2n1)CCCC3)c1ccc(F)cc1,Potency,[13],inactive
same,outcome,[14],inactive
same,"activity change, negative = inhibition",[16],-5.61% [at 12.7 µM] (inactive)
same,outcome,[17],inactive
C/C=C/C[C@@H](C)[C@@H](O)[C@H]1C(=O)N[C@@H](CC)C(=O)N(C)CC(=O)N(C)[C@@H](CC(C)C)C(=O)N[C@@H](C(C)C)C(=O)N(C)[C@@H](CC(C)C)C(=O)N[C@@H](C)C(=O)N[C@H](C)C(=O)N(C)[C@@H](CC(C)C)C(=O)N(C)[C@@H](CC(C)C)C(=O)N(C)[C@H](C(C)C)C(=O)N1C,Potency,[19],inactive
CC1(C)CC[C@]2(C(=O)O)CC[C@]3(C)C(=CC[C@@H]4[C@@]5(C)C[C@@H](O)[C@H](O)C(C)(C)[C@@H]5CC[C@]43C)[C@@H]2C1,Potency,[19],inactive
same,Z-AUC,[20],1.45 (inactive)
same,Z-AUC,[20]; measured here: PEO1 parental Z-AUC,0.722
same,Z-AUC,[20]; measured here: PEO4 Z-AUC,0.511
